Compound activity deposited in PubChem by National Center for Advancing Translational Sciences (NCATS).
TDP1 cell CPT = DT40-hTDP1 cell growth loss with CPT; chicken DT40 Tdp1-/-;hTDP1 cells + 20 nM CPT, ATP luminescence, 48 h; Potency, µM (doses to about 46.2 µM), without a hit: top-dose activity change, negative = growth inhibition, hits mostly inhibitors; actives 12% (n = 420,000); AID 686979; note: nearly all actives have a fitted effect of over 55% in size
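Cell growth measured by CellTiter-Glo luminescence after a minimum 48 h, 37 C compound exposure with 20 nM CPT in Tdp1-knockout DT40 cells stably expressing hTDP1, seeded 400/well; qHTS titration format.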
VP16 counter = Gal4-VP16 reporter inhibition counter-screen. AID 2546. actives 3.5% (n = 310,000). Potency, µM (doses to about 53.6 µM), for inactives: top-dose activity, negative = inhibition, most hits filed as inhibitors. Drosophila S2 Gal4-VP16 UAS-luciferase, luminescence, 20 h;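 note: Gal4-VP16 expression switched on by copper sulfate through the metallothionein promoter; nearly all actives have a fitted effect of over 50% in size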
TDP1 block = TDP1 (human) enzyme inhibition; Q9NUW8; recombinant TDP1, AlphaScreen DNA substrate cleavage; Potency, µM (doses to about 130 µM), without a hit: top-dose activity change, negative = inhibition, most hits filed as inhibitors; actives 0.28% (n = 350,000); AID 485290; note: nearly all actives have a fitted effect of over 40% in size
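E. coli-derived human Tdp1, 1 nM final. Cpd preinc 15 min RT; substrate 15 nM final, 5 min RT; AS bead mix 10 ug/ml final, 10 min RT. Signal loss = tyrosine-FITC cleavage. No-enzyme wells = max signal.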
TDP1 cell noCPT = qHTS for Inhibitors of human tyrosyl-DNA phosphodiesterase 1 (TDP1): qHTS in cells in absence of CPT | actives 15% (n = 420,000) | DT40 Tdp1-/- hTDP1 cells, no CPT, ATP luminescence, 48 h | Potency, µM (doses to about 46.2 µM), for inactives: at the highest dose activity change, negative = growth inhibition, usual class: inhibitors; note: nearly all actives have a fitted effect of over 55% in size
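No-CPT arm: Tdp1-/-;hTDP1 DT40 cells (400/well) plus compounds, incubated ≥48 hr at 37 °C. Readout CellTiter-Glo luminescence.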
RORgamma inh = inhibitors of mouse ROR gamma transcriptional activity. P51450. Drosophila S2 Gal4-RORgamma UAS-luciferase reporter, 20 h. Potency, µM (top dose mostly 53.6 µM), without a hit: at the highest dose activity change, negative = inhibition, hits mostly inhibitors. actives 5.4% (n = 310,000); note: nearly all actives have a fitted effect of over 60% in size
Target sequence (P51450 whole entry, looked up, the tested form may be a part): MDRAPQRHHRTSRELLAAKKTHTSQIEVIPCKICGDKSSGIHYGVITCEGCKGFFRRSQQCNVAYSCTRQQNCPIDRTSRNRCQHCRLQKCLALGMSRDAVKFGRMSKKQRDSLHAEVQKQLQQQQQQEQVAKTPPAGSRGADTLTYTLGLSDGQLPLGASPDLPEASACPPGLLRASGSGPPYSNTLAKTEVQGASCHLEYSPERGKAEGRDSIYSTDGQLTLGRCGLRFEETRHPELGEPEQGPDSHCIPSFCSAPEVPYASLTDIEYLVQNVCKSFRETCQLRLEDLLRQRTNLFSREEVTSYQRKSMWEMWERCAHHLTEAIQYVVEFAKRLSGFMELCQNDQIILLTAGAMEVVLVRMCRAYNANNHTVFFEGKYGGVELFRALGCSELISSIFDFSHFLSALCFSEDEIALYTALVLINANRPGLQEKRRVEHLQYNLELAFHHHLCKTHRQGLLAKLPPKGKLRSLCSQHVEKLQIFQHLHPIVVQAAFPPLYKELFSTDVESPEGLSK
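Luciferase reporter read in Schneider cells carrying Gal4-RORγ (mouse) and UAS-Photinus luciferase; cells given compound 1 h before 700 uM copper sulfate induction, then incubated 20 h at ambient temperature.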
Active calls of the source: *; ? = inconclusive; · = not tested or not shown; [ ] = remark or other dose. Compounds with a hit are over-represented: about 19% of the library has one in this group of screens. Calls come from the whole dose curve; as a rule, active = well fitted curve in the direction sought with a large enough effect; inconclusive = small, poorly fitted or top-dose-only effect, or another doubt; inactive = no such curve, though single readings can be large; an effect the other way counts as inactive or inconclusive. % is set by controls: 0 for no effect and ±100 for the full control effect; potency is the fitted concentration of half-maximal effect.

SMILES	TDP1 cell CPT	VP16 counter	TDP1 block	TDP1 cell noCPT	RORgamma inh
Cc1ccc(/C=C2\SC(=S)N(CC(=O)Nc3cccnc3)C2=O)cc1	-4%	-4%	0%	-11%	9%
Oc1c(C(c2ccccc2F)N2CCOCC2)sc2nc(-c3ccco3)nn12 (stereo not given)	0%	·	5%	7%	·
CCCCN1CCc2c([nH]c3c(C)cccc23)C1=O	29µM*	11%	-3%	?	-8%
Cc1ccc(CNC(=O)c2cc(-c3ccc(C)cc3)nc3n[nH]c(-c4ccc(F)cc4)c23)cc1	2%	·	5%	0%	·
O=C(OC1CCCC1)c1ccc(Cl)cc1Cl	-14%	·	·	?	·
CCn1c(SCC(=O)NNC(=O)c2ccc(C)cc2)nnc1C(C)C	?	3%	·	10µM*	-5%
CCN(CC(=O)N1CCN(Cc2ccccc2)CC1)S(=O)(=O)c1ccccc1	-22%	-7%	1%	?	-6%
O=C(COc1ccc2c(c1)OCO2)Nc1nnc(Cc2ccccc2)s1	-4%	5%	·	-4%	-32%
O=C1/C(=C/c2cccs2)SC(=S)N1CCC(=O)N1CCCCC1CCO (stereo not given)	?	11µM*	10%	?	?
O=C(Nc1cccnc1)c1ccc(C(=O)Nc2cccnc2)cc1	-11%	4%	3%	?	7%
C#CCSc1nnc(CSc2nc3ccccc3s2)n1-c1ccccc1	?	?	2%	18µM*	-116%
COc1ccc(CNCC(O)(c2ccccc2)c2ccc(Cl)cc2)cc1 (stereo not given)	?	?	4%	21µM*	-8%
OC(COc1ccc(OCC(O)CN2CCCCC2)cc1)CN1CCCCC1 (stereo not given)	-25%	5%	·	?	-5%
COc1ccc(/C=C2\SC(=S)N(CCCC(=O)Nc3ccc(O)cc3)C2=O)cc1	?	1µM*	·	?	1.4µM*
CCOC(=O)c1c(NC(=O)CSc2nncs2)sc(C)c1C	-13%	-6%	2%	-4%	7%
CCn1c(C(O)c2ccccc2)nc2ccccc21 (stereo not given)	-7%	8%	2%	-9%	-33%
COc1cc(OC)cc(C(=O)N2CCC(C(=O)NCCc3ccccc3)CC2)c1	7.3µM*	-17%	·	7.3µM*	3%[1.91 µM]
CCc1cc2ccc(OC)cc2nc1SCC(=O)N1CCN(C(=O)c2ccco2)CC1	?	2%	·	-22%	18%
S=C(NCc1ccc(Cl)cc1)NC1CCN(Cc2ccccc2)CC1	18µM*	?	5%	16µM*	?
CC(C)NC(=S)N/N=C/c1ccc(C(C)(C)C)cc1	13µM*	2.2µM*	5%	10µM*	0.5µM*
Cc1ccc(/C=N/Nc2nc3ccccc3[nH]2)s1	15µM*	5µM*	8%	?	4.5µM*
O=[N+]([O-])c1ccc(N2CCN(C(=S)NCc3ccc(Cl)cc3)CC2)cc1	5.8µM*	?	·	3.7µM*	-25%
COc1ccc(NC(=O)NNC(=O)CCC(=O)Nc2ccccc2Cl)cc1	3%	2%	-3%	6%	5%
CCc1ccc(-n2c(SCc3ccccc3F)nc3[nH]ncc3c2=O)cc1	21µM*	·	9%	16µM*	·
Cc1ccc(NS(=O)(=O)c2ccc(C(=O)NCCCN3CCCC3=O)cc2)cc1C	13µM*	·	-4%	23µM*	·
SMILES	TDP1 cell CPT	VP16 counter	TDP1 block	TDP1 cell noCPT	RORgamma inh
CC(C)CNC(=O)C1(C)CCCN1Cc1ccccc1OC(F)F (stereo not given)	21µM*	·	·	23µM*	·
CCOc1ccc2nc(N3CCC(C(=O)N4CCN(C(=O)c5ccco5)CC4)CC3)sc2c1	?	6%	5%	23µM*	?
CN(CCO)c1ncnc2c1sc1nc(N3CCOCC3)c3c(c12)CCC3	13µM*	5%	4%	21µM*	0%
COc1cc2c(cc1OC)C(C)=NCC2	16µM*	6%	5%	-2%	-1%
CCC1NC(=O)c2cccnc2-n2c1nc1ccc(F)cc1c2=O (stereo not given)	-6%	·	·	-10%	·
O=C(NCc1ccccc1Cl)[C@@H]1CCCN1S(=O)(=O)c1ccc(Cl)cc1	?	·	1%	16µM*	·
COC(=O)C[C@@H]1CC[C@H](NC(=O)c2ccc3c(c2)OCO3)[C@@H](CO)O1	-7%	·	·	7%	·
Cc1ccc(-c2cnc(C3CC3)o2)cc1S(=O)(=O)Nc1ccccc1	4.6µM*	-8%	2%	4.6µM*	-26%
CCN(CC)CCC(c1ccc2c(c1)OCO2)c1c(O)cc(OC)cc1OC (stereo not given)	21µM*	?	14%	18µM*	?
Cc1c(C(=O)Nc2cccc([N+](=O)[O-])c2)csc1-c1ccccc1	?	-1%	4%	?	?
NCCC[C@@H](CC(=O)N[C@@H]1CCNC[C@H]1C(=O)N[C@H](CC(=O)N[C@@H](CCC(=O)O)CC(=O)O)Cc1ccccc1)NC(=O)C[C@H](CO)NC(=O)[C@@H]1CNCC[C@H]1N	·	3%	0%	·	10%
O=C(CNc1ccccc1N1CCCC1=O)Nc1cc(C(F)(F)F)ccc1-n1cncn1	3%	·	5%	-19%	·
CC(=O)Nc1ccc(S(=O)(=O)Nc2ccc(Cl)nn2)cc1	1%	?	3%	-20%	-3%
O=C(O)C1CN(CCCP(=O)(O)O)CCN1 (stereo not given)	·	·	11%	·	·
Cc1cc(C(=O)CSc2n[nH]c(N)n2)c(C)n1-c1ccc(F)cc1	21µM*	8%	9%	?	7%
C[C@@H]1CCC[C@]2(O[C@@H](CCO)C[C@@H](O)[C@@H]2O)O1	0%	·	·	1%	·
COc1ccc(NC(=O)COc2cccc3c2CCN(C)C3=O)c(OC)c1	13µM*	-8%	6%	?	5%
O=C(Nc1cnc(N2CCC(N3CCCCC3)CC2)c(C(=O)O)c1)c1ccc(Br)cc1	1%	·	-14%	-9%	·
Cc1ccc(S(=O)(=O)N2CCN(C(=O)c3ccccc3OCc3c(C)noc3C)CC2)cc1	18µM*	·	4%	?	·
Cn1c(=O)c2c(nc(N3CCOCC3)n2CCSc2ncccn2)n(C)c1=O	21µM*	-2%	1%	23µM*	11%
COc1ccc(CC(=O)N(C)CC(=O)Nc2cccc(F)c2)cc1S(=O)(=O)N1CCOCC1	3%	-5%	3%	0%	2%
CCN(CC)S(=O)(=O)c1ccc2oc(C(=O)NC3CCCc4ccccc43)c(C)c2c1 (stereo not given)	15µM*	-3%	6%	10µM*	34%
Cc1ccccc1OCCN1C(=O)NC2(CCc3ccccc32)C1=O (stereo not given)	-8%	-13%	5%	-17%	-3%
